Laboratory results from PubChem BioAssay (NCATS).
Results filed as inconclusive are left out. Values without a mark were called inactive. Active and inactive are the calls of the source. The call rests on the fitted dose curve; in most records, active means well fitted inhibition curve with a large enough effect; inconclusive means small, poorly fitted or top-dose-only effect; inactive means flat fitted curve, though single readings scatter. Where a SMILES comes first, the peptide text is derived from it. The star is where a group is joined. AFC = O=c1cc(C(F)(F)F)c2ccc(N*)cc2o1

The molecules below were run on NIH3T3 (assay: Cytotoxic Profiling of Annotated Libraries Using Quantitative High-Throughput Screening (AID 1296008; further: nearly all actives have a fitted effect of over 60% in size)). Details: Five cell lines viability, CellTiter-Glo ATP luminescence, 48-72 h; max response: stronger effect = lower value.
Procedure, shortened: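 Cytotoxicity was measured as CellTiter-Glo ATP luminescence, read after 10 min at room temperature. Compound treatment of the cells lasted 48 or 72 hr at 37 degrees Celsius in a qHTS format.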
On the % scale 0 is the no-effect control and ±100 the full control effect; potency means the concentration at half of the fitted maximal effect.

Row | SMILES | max response [%] | Potency
1 | O=C(CCCCN1CCOCC1)Nc1ccc(-c2cccnc2)cc1 | 4.47 | –
2 | CC1(C)CCC2(C(=O)OC3OC(CO)C(O)C(O)C3O)CCC3(C)C(=CCC4C5(C)CCC(OC6OC(C(=O)O)C(OC7OC(CO)C(O)C(O)C7O)C(OC7OC(CO)C(O)C(O)C7O)C6O)C(C)(C)C5CCC43C)C2C1 (stereo not drawn) | -0.359 | –
3 | C/C=C(\C)C(=O)O[C@@H]1CC2[C@@H](CC=C3C[C@@H](O[C@H]4C[C@H](OC)[C@H](O[C@H]5C[C@H](OC)[C@H](O[C@@H]6O[C@H](C)[C@@H](O[C@H]7C[C@H](OC)[C@H](O[C@@H]8O[C@H](CO)[C@@H](O)[C@H](O)[C@H]8O)[C@@H](C)O7)[C@H](OC)[C@H]6O)[C@@H](C)O5)[C@@H](C)O4)CC[C@@]32C)[C@@]2(O)CC[C@H](C(C)=O)[C@@]12C (stereo partly drawn) | -3.87 | –
4 | C=C[C@@](C)(O)CC/C=C(\C)C(=O)O[C@@H]1[C@@H]2O[C@]2(C)[C@H]2[C@H](O[C@@H]3O[C@H](CO)[C@@H](O)[C@H](O)[C@H]3O)OC=C[C@@]12O | 1.5 | –
5 | C=C[C@H]1[C@H](O[C@@H]2O[C@H](CO)[C@@H](O)[C@H](O)[C@H]2O)OC=C(C(=O)OC)[C@H]1CCOC(=O)c1cc(O)c(O)c(O)c1 | -1.02 | –
6 | COc1cc2c(cc1O)CC[C@H]1[C@@H]2CC[C@]2(C)[C@H](O)CC[C@@H]12 | – | 0.82 µM (active)
7 | CC1(C)CC[C@]2(CO[C@@H]3O[C@H](CO)[C@@H](O)[C@H](O)[C@H]3O)[C@@H](O)C[C@]3(C)C(=CCC4[C@@]5(C)CC[C@H](O[C@@H]6O[C@H](CO[C@@H]7O[C@H](CO[C@@H]8OC[C@@H](O)[C@H](O)[C@H]8O)[C@@H](O)[C@H](O)[C@H]7O)[C@@H](O)[C@H](O)[C@H]6O)C(C)(C)C5CC[C@]43C)[C@@H]2C1 (stereo partly drawn) | -21.6 | –
8 | CC1(C)C2CC=C(COC3OC(COC4OCC(O)(CO)C4O)C(O)C(O)C3O)C1C2 (stereo not drawn) | 3.88 | –
9 | N#C[C@@H]1CCCN1C(=O)CNC12CC3CC(CC(O)(C3)C1)C2 | -1.17 | –
10 | O=C(Nc1ccc(S(=O)(=O)Nc2nccs2)cc1)C(c1ccccc1)c1ccccc1 | 3.11 | –
11 | COCCN1CCN(Cc2ccc(-c3n[nH]c4c3C(=O)c3c(NC(=O)NN5CCOCC5)cccc3-4)cc2)CC1 | – | 0.517 µM (active)
12 | CCOC(=O)C(CCc1ccccc1)NC1CSC(c2cccs2)CN(CC(=O)O)C1=O (stereo not drawn) | -0.887 | –
13 | COc1ccc(C[C@H](N)C(=O)N[C@@H]2[C@H](O)[C@H](n3cnc4c(N(C)C)ncnc43)O[C@@H]2CO)cc1 | – | 4.61 µM (active)
14 | COc1ccc(C2(O)CCC(N3CC[C@@H](NC(=O)CNC(=O)c4cccc(C(F)(F)F)c4)C3)CC2)cn1 (stereo partly drawn) | -3.76 | –
15 | O=C(O)/C=C/c1cc2c(cc1O[C@@H]1O[C@H](CO)[C@@H](O)[C@H](O)[C@H]1O)OCO2 | 4.44 | –
16 | O=C(CCc1ccccc1)N1CCC(O)(Cn2cnc3cc(Cl)ccc3c2=O)CC1 | -4.94 | –
17 | CCOc1cc2ncc(C#N)c(Nc3ccc(F)c(Cl)c3)c2cc1NC(=O)/C=C/CN(C)C | – | 3.66 µM (active)
18 | CC1(C)C=CN2C(=O)C3=CCCN3C(=O)[C@@H]2C[C@@]12Nc1ccccc1C2=O | -3.89 | –
19 | CC(C)(O[C@@H]1O[C@H](CO)[C@@H](O)[C@H](O)[C@H]1O)C(OC(=O)/C=C\c1ccc(O)cc1)C(=O)OCc1ccc(O[C@@H]2O[C@H](CO)[C@@H](O)[C@H](O)[C@H]2O)cc1 (stereo partly drawn) | -27.1 | –

Row | SMILES | max response [%] | Potency
20 | C=C(CO[C@@H]1O[C@H](CO[C@@H]2OC[C@](O)(CO)[C@H]2O)[C@@H](O)[C@H](O)[C@H]1O)C1Cc2cc(C(C)=O)ccc2O1 (stereo partly drawn) | 3.36 | –
21 | NC(=O)C(CCC(F)(F)F)N(Cc1ccc(-c2ncon2)cc1F)S(=O)(=O)c1ccc(Cl)cc1 (stereo not drawn) | -69 | –
22 | Cc1nc(Nc2n[nH]c3c2CN(C(=O)NC(CN(C)C)c2ccccc2)C3(C)C)c2sccc2n1 (stereo not drawn) | – | 8.2 µM (active)
23 | CC(C)(O)c1ccc2c(c1)C(O)C[C@H]1[C@](C)(C(=O)O)CCC[C@]21C (stereo partly drawn) | 4.86 | –
24 | CC(=O)O[C@H]1CC[C@H](C)[C@@]2(C)[C@H](OC(C)=O)c3c(C)coc3C(=O)[C@H]12 | -5.72 | –
25 | O=C(NCc1ccccn1)Nc1nnc(-c2ccco2)o1 | 3.06 | –
26 | COc1ccc(/C=C/C(=O)O[C@H]2[C@H](O[C@H]3[C@@H]4C=CO[C@@H](O[C@@H]5O[C@H](CO)[C@@H](O)[C@H](O)[C@H]5O)[C@@H]4[C@@]4(CO)O[C@@H]34)O[C@@H](C)[C@H](O)[C@H]2OC(C)=O)cc1 | -16.4 | –
27 | C/C=C/c1ccc2oc(-c3ccc(O)c(OC)c3)c(C)c2c1 | -2.29 | –
28 | COc1cc2c(cc1O)[C@H](c1ccc(O[C@@H]3O[C@H](CO)[C@@H](O)[C@H](O)[C@H]3O)c(OC)c1)[C@@H](CO)[C@](O)(CO)C2 | 2.92 | –
29 | CC(=O)N[C@@H](Cc1c[nH]c2ccccc12)C(=O)N[C@@H](CCC(=O)O)C(=O)N[C@@H](Cc1cnc[nH]1)C(=O)N[C@@H](CC(=O)O)C(=O)Nc1ccc2c(C(F)(F)F)cc(=O)oc2c1 (Ac-WEHD-{AFC}) | 0.286 | –
30 | CC(=O)/C=C/[C@H]1[C@](C)(O)[C@@H](O)[C@H](OC(C)=O)C2C(C)(C)CCC[C@@]21C (stereo partly drawn) | -10.6 | –
31 | N[C@@]1(C(=O)O)CC[C@H]2[C@H](C(=O)O)[C@H]21 | 4.48 | –
32 | O=C1NC2CCc3nc4ccccc4c(=O)n3C2=Nc2ccccc21 (stereo not drawn) | 4.44 | –
33 | CCO[C@@H]1OC(=O)C[C@@H]1NC(=O)[C@@H]1CCCN1C(=O)[C@@H](NC(=O)c1ccc(N)c(Cl)c1)C(C)(C)C | -4.45 | –
34 | COC(=O)/C=C/C12COC(C)(C)C1C(O)C(OC(C)=O)C1(C)C2CCC2(C)C(c3ccoc3)OC(=O)C3OC321 (stereo not drawn) | -16.9 | –
35 | COc1ccc(CCC(=O)c2c(O)cc(O)cc2O[C@@H]2O[C@H](CO)[C@@H](O)[C@H](O)[C@H]2O)cc1 | -8.41 | –
36 | C=C1C(=O)O[C@@H]2/C=C(\C)C(=O)/C=C/[C@](C)(O)C[C@@H](OC(=O)C(C)C)[C@@H]12 | – | 2.55 µM (active)
37 | COc1cc(O)c([C@@H](CC(=O)N2CC(C)CC(C)C2)c2ccc3c(c2)OCO3)c(OC)c1 (stereo partly drawn) | -1.6 | –
38 | CC1(C(=O)O)CCCC2(C)C3=CCC4CC3(CCC12)CC4CO (stereo not drawn) | -1.37 | –
